# Experimental data as given in PubChem BioAssay (NCI).
# The panel holds about 83,000 compounds, 20% with a hit somewhere; the sample as a whole holds those more often.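 A percent growth of 40 corresponds to 60% growth inhibition; 0 means no net growth; -100 means all cells died. Active threshold: below 10.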 Unmarked numbers belong to inactive results. Calls of active or inactive are those of the source.
# Test system: HOP-92 NSCLC
# Test: NCI-60 one-dose screen, 48 h (100 = growth as untreated, 0 = no growth, -100 = all killed)
# Conditions: 10 µM unless noted
row,Compound,growth
1,CN(C)C(=S)N=Nc1c(O)[nH]c2ccccc12,-6.97% (active)
2,NC(N)=N/N=C(/c1ccccc1)c1ccc(F)cc1,-16.9% (active)
3,CC(=O)c1cc2c(N)c(C(=O)Nc3cccc4ccccc34)sc2nc1C,61.6%
4,O=c1ccccc(-c2ccc(Br)cc2)c1O,58%
5,CCCCC(=O)OCC1OC(n2cnc3c(=S)nc[nH]c32)C(OC(=O)CCCC)C1OC(=O)CCCC (stereo not drawn),20.2%
6,CC/C=C\C[C@H]1C/C=C2/C(=O)C=C[C@H]2C/C=C\CCCC(=O)O1,51.2%
7,CCNc1ncnc2c1cnn2C1CCCO1 (stereo not drawn),60.9%
8,C=C1C(=O)O[C@H]2[C@H]1CC/C(COC(=O)NCCc1ccc(OC)c(OC)c1)=C\CC[C@@]1(C)O[C@@H]21,26.6%
9,O=C(Cc1ccc(/C=C/C(=O)c2ncc[nH]2)cc1)Nc1ccc(F)cc1,69.7%
10,Clc1ccc2c(NCCCNc3nc(-n4ccnc4)nc4ccccc34)ccnc2c1,58%
11,CCc1nc(N)nc(N)c1C#CC(C)c1ccc(-c2ccncc2)cc1Cl (stereo not drawn),6.88% (active)
12,Cc1cc2c3ccccc3ccc2[n+]2ccccc12,71.5%
13,COc1ccc(SC2c3ccc(C)cc3Oc3nc(N)c(C#N)c(N)c32)cc1 (stereo not drawn),-56.7% (active)
14,NC(=NC1C2CC3CC(C2)CC1C3)Nc1ccc(I)cc1 (stereo not drawn),31.1%
15,CC(=O)OCCC/C(=C/c1cc2ccccc2c2ccccc12)[N+](=O)[O-],-76% (active)
16,COc1cc(C(=O)/C=C/c2cccnc2Nc2ccc(Cl)cc2)cc(OC)c1OC,-54.5% (active)
17,CCOc1ccc(-n2nc(C(=O)Nc3cc(OC)c(OC)c(OC)c3)nc2-c2cc(OC)c(OC)c(OC)c2)cc1,69.9%
18,CC(=O)Oc1ccc(Cl)cc1CN(C(C)=O)C1CCCCC1,83.4%
19,COc1cc(-c2nn(-c3ccc(Br)cc3)cc2C(=O)O)ccc1O,94.5%
20,COc1cc2nnc3c4cccnc4[nH]c3c2cc1OC,-40.8% (active)

row,Compound,growth
1,CCNC(=O)Oc1ccc(/C(=C(\C)c2ccc(Cl)cc2)c2ccc(OCCN(CC)CC)cc2)cc1,57.9%
2,CCc1nc(N)nc(N)c1C#CC(C)c1cc(-c2ccnc(C)c2)c2oc(C)nc2c1 (stereo not drawn),-0.67% (active)
3,CC1=C(O)C(=O)C(C(C#N)(C#N)C(C#N)C#N)C1 (stereo not drawn),112%
4,CN(C)c1ccc(NC(=O)c2ccc(/C=C/C(=O)c3ncc[nH]3)cc2)cc1,94.1%
5,CN(C)c1ccc(N=Nc2ccccn2)c(O)c1,57.9%
6,O=C1C=CC(=O)N1c1ccc2c(c1)Cc1cc(F)ccc1-2,83.4%
7,CCCCn1cnc2c(Sc3c([N+](=O)[O-])ncn3C)nc(N)nc21,76.2%
8,NC(CSC(c1ccccc1)(c1ccccc1)c1ccc(Cl)cc1)C(=O)O (stereo not drawn),-15.9% (active)
9,Oc1ccc(N=Cc2ccccc2O)cc1,75.3%
10,Clc1ccc2c(NCCNc3nc(N4CCCCC4)nc4ccccc34)ccnc2c1,-16% (active)
11,CCN1CCN(c2nc(NCCCNc3ccnc4cc(Cl)ccc34)c3ccccc3n2)CC1,64.9%
12,CCOC(=O)c1sc(Nc2ccc(Cl)cc2)nc1C,-20.9% (active)
13,CN1C(=O)C2(SCC(C(=O)NCc3ccccc3)N2C(=O)C2CCCCC2)c2ccccc21 (stereo not drawn),86.3%
14,CSc1ccc(-c2ccccc(=O)c2O)cc1,49.5%
15,CC(=O)c1cc2c(N)c(C(=O)Nc3cccc(F)c3C)sc2nc1C,73.1%
16,COc1ccc2c(c1)C(=O)/C(=C/c1ccccn1)CC2,84.1%
17,O=C(Cc1ccc(/C=C/C(=O)c2ncc[nH]2)cc1)Nc1ccccc1,83.6%
18,COc1cccc2c1C(=O)c1c(O)c3c(c(O)c1C2=O)C[C@](O)(C(=O)CO)C[C@H]3O[C@@H]1C[C@@H](NC(=O)CCCN(C)C2(c3ccc(F)cc3)CC3CCC2C3)[C@H](O)[C@@H](C)O1 (stereo partly drawn),48.7%
19,COc1cccc2c1C(=O)c1c(O)c3c(c(O)c1C2=O)C[C@](O)(C(=O)CO)C[C@H]3O[C@@H]1C[C@@H](NC(=O)CCCCCN(C)C2(c3ccc(F)cc3)CC3CCC2C3)[C@H](O)[C@@H](C)O1 (stereo partly drawn),51.6%

# Test system: NCI-H522 lung
# Test: as above
# Conditions: 10 µM unless noted
row,Compound,growth
1,CN(C)C(=S)N=Nc1c(O)[nH]c2ccccc12,27.4%
2,NC(N)=N/N=C(/c1ccccc1)c1ccc(F)cc1,-44.8% (active)
3,CC(=O)c1cc2c(N)c(C(=O)Nc3cccc4ccccc34)sc2nc1C,13%
4,O=c1ccccc(-c2ccc(Br)cc2)c1O,19.2%
5,CCCCC(=O)OCC1OC(n2cnc3c(=S)nc[nH]c32)C(OC(=O)CCCC)C1OC(=O)CCCC (stereo not drawn),34.5%
6,CC/C=C\C[C@H]1C/C=C2/C(=O)C=C[C@H]2C/C=C\CCCC(=O)O1,-17.7% (active)
7,CCNc1ncnc2c1cnn2C1CCCO1 (stereo not drawn),111%
8,C=C1C(=O)O[C@H]2[C@H]1CC/C(COC(=O)NCCc1ccc(OC)c(OC)c1)=C\CC[C@@]1(C)O[C@@H]21,-79.9% (active)
9,O=C(Cc1ccc(/C=C/C(=O)c2ncc[nH]2)cc1)Nc1ccc(F)cc1,22.2%
10,Clc1ccc2c(NCCCNc3nc(-n4ccnc4)nc4ccccc34)ccnc2c1,89%
11,CCc1nc(N)nc(N)c1C#CC(C)c1ccc(-c2ccncc2)cc1Cl (stereo not drawn),-9.46% (active)
12,Cc1cc2c3ccccc3ccc2[n+]2ccccc12,-10.1% (active)
13,COc1ccc(SC2c3ccc(C)cc3Oc3nc(N)c(C#N)c(N)c32)cc1 (stereo not drawn),-90.3% (active)
14,NC(=NC1C2CC3CC(C2)CC1C3)Nc1ccc(I)cc1 (stereo not drawn),42.4%
15,CC(=O)OCCC/C(=C/c1cc2ccccc2c2ccccc12)[N+](=O)[O-],-59.9% (active)
16,COc1cc(C(=O)/C=C/c2cccnc2Nc2ccc(Cl)cc2)cc(OC)c1OC,-58.4% (active)
17,CCOc1ccc(-n2nc(C(=O)Nc3cc(OC)c(OC)c(OC)c3)nc2-c2cc(OC)c(OC)c(OC)c2)cc1,65.9%
18,CC(=O)Oc1ccc(Cl)cc1CN(C(C)=O)C1CCCCC1,88.2%
19,COc1cc(-c2nn(-c3ccc(Br)cc3)cc2C(=O)O)ccc1O,67.7%
20,COc1cc2nnc3c4cccnc4[nH]c3c2cc1OC,-75.7% (active)

row,Compound,growth
1,CCNC(=O)Oc1ccc(/C(=C(\C)c2ccc(Cl)cc2)c2ccc(OCCN(CC)CC)cc2)cc1,55.4%
2,CCc1nc(N)nc(N)c1C#CC(C)c1cc(-c2ccnc(C)c2)c2oc(C)nc2c1 (stereo not drawn),18.2%
3,CC1=C(O)C(=O)C(C(C#N)(C#N)C(C#N)C#N)C1 (stereo not drawn),85.8%
4,CN(C)c1ccc(NC(=O)c2ccc(/C=C/C(=O)c3ncc[nH]3)cc2)cc1,59.4%
5,CN(C)c1ccc(N=Nc2ccccn2)c(O)c1,27.1%
6,O=C1C=CC(=O)N1c1ccc2c(c1)Cc1cc(F)ccc1-2,91.1%
7,CCCCn1cnc2c(Sc3c([N+](=O)[O-])ncn3C)nc(N)nc21,97.3%
8,NC(CSC(c1ccccc1)(c1ccccc1)c1ccc(Cl)cc1)C(=O)O (stereo not drawn),5.69% (active)
9,Oc1ccc(N=Cc2ccccc2O)cc1,81.3%
10,Clc1ccc2c(NCCNc3nc(N4CCCCC4)nc4ccccc34)ccnc2c1,-21.8% (active)
11,CCN1CCN(c2nc(NCCCNc3ccnc4cc(Cl)ccc34)c3ccccc3n2)CC1,-21.5% (active)
12,CCOC(=O)c1sc(Nc2ccc(Cl)cc2)nc1C,-14.4% (active)
13,CN1C(=O)C2(SCC(C(=O)NCc3ccccc3)N2C(=O)C2CCCCC2)c2ccccc21 (stereo not drawn),75.4%
14,CSc1ccc(-c2ccccc(=O)c2O)cc1,24.1%
15,CC(=O)c1cc2c(N)c(C(=O)Nc3cccc(F)c3C)sc2nc1C,82.1%
16,COc1ccc2c(c1)C(=O)/C(=C/c1ccccn1)CC2,16.5%
17,O=C(Cc1ccc(/C=C/C(=O)c2ncc[nH]2)cc1)Nc1ccccc1,31.2%
18,COc1cccc2c1C(=O)c1c(O)c3c(c(O)c1C2=O)C[C@](O)(C(=O)CO)C[C@H]3O[C@@H]1C[C@@H](NC(=O)CCCN(C)C2(c3ccc(F)cc3)CC3CCC2C3)[C@H](O)[C@@H](C)O1 (stereo partly drawn),-82.7% (active)
19,COc1cccc2c1C(=O)c1c(O)c3c(c(O)c1C2=O)C[C@](O)(C(=O)CO)C[C@H]3O[C@@H]1C[C@@H](NC(=O)CCCCCN(C)C2(c3ccc(F)cc3)CC3CCC2C3)[C@H](O)[C@@H](C)O1 (stereo partly drawn),-83.1% (active)
